Reference: PubChem BioAssay (EPA / NIEHS)
Activity calls are given as the source filed them. How the source made its calls: active means hit-call score of the fitted dose curve at least 0.9, where 1 is the maximum; inactive means score below 0.9.

Test: BSK_BT_PBMCCytotoxicity: PBMC Cytotoxicity Assessment in the BioMAP Diversity Plus: BT Assay (AID 2284225)
Conditions: primary human B cells with PBMC
Description: BSK_BT is a cell-based, multiplexed-readout assay that uses B cell and peripheral blood mononuclear cells, a human vascular primary cell co-culture, with measurements taken at 24 hours after chemical dosing in a microplate: 96-well plate.BSK_BT_PBMCCytotoxicity is an assay component measured in the BSK_BT assay. It measures dehydrogenase activity, a form of viability reporter, as detected with fluorescence intensity signals by Alamar Blue Reduction technology.Data from the assay component BSK_BT_PBMCCytotoxicity was analyzed at the endpoint, BSK_BT_PBMCCytotoxicity, in the positive analysis fitting direction relative to DMSO as the negative control and baseline of activity. Using a type of viability reporter, gain or loss-of-signal activity can be used to understand cellular changes in viability. To generalize the intended target to other relatable targets, this assay endpoint is annotated to the 'cell cycle' intended target family, where the subfamily is 'cytotoxicity'.
The levels of cell surface (or secreted, indicated by the prefix "s") biomarker endpoints were measured by ELISA. Overt cytotoxicity to cells in confluent adherent cultures (all systems other than the BT system) was assessed by measuring total protein levels using sulforhodamine B (SRB) staining in parallel cultures at the time of biomarker measurements, indicated as SRB endpoints. For proliferation assays for adherent cell types, individual cell types are cultured at sub-confluence and relative cell numbers quantified by SRB staining at time points optimized for each system (48 h: 3C and CASM3C systems; 72 h: BT and HDF3CGF systems; 96 h: SAg system). SRB was performed by staining cells with 0.1% SRB after fixation with 10% TCA and reading wells at 560 nm.Viability and proliferation of PBMC (T cells) was quantified by Alamar Blue reduction for the SAg and BT systems. For PBMC viability (referred to as PBMC Cytotoxicity within the assay endpoint names), cells were plated (75,000/well in a 96-well plate) and then chemical samples added for 1 h before addition of activators, SEB and TSST-1 (20 ng/mL final concentration each). Cells were incubated for 90 h. Then, Alamar Blue (20 uL/well) (Invitrogen, Cat DAL1100) was added for 6 h, and the plates were read with a fluorescence microplate reader at 546/580 nm (excitation/emission). For PBMC proliferation, cells were plated and activated as above but incubated for only 16 h prior to addition of Alamar Blue. Plates were read after 6 h.

| Compound | outcome | AC50 |
| --- | --- | --- |
| IC(I)I | inactive | – |
| CCCCCC(C=O)=Cc1ccccc1 | inactive | – |
| Oc1c(Cl)cc(Cl)c(Cl)c1Cc1c(O)c(Cl)cc(Cl)c1Cl | – | 20 µM (active) |
| COc1ccc(CCN2CCC(Nc3nc4ccccc4n3Cc3ccc(F)cc3)CC2)cc1 | – | 7.27 µM (active) |
| COc1cc(Cl)c(OC)cc1N | inactive | – |
| CN(C)C(=O)Nc1ccc(Oc2ccc(Cl)cc2)cc1 | inactive | – |
| O=C1OC2(c3ccccc31)c1ccc(O)c(Br)c1Oc1c2ccc(O)c1Br | inactive | – |
| Clc1cc(Cl)c(-c2c(Cl)c(Cl)cc(Cl)c2Cl)cc1Cl | inactive | – |
| C[C@@H]1CCN(C(=O)[C@H](CCCN=C(N)N)NS(=O)(=O)c2cccc3c2NC[C@H](C)C3)[C@@H](C(=O)O)C1 | inactive | – |
| C=C(C)C(=O)OCC(CC)(COC(=O)C(=C)C)COC(=O)C(=C)C | inactive | – |
| O=C1c2ccccc2C(=O)c2c(O)ccc(O)c21 | – | 11 µM (active) |
| CC(=O)Nc1ccc(C(=O)CCl)cc1 | – | 5.36 µM (active) |
| C=C(C)C(=O)OCCOCCOCCOC(=O)C(=C)C | inactive | – |
| c1ccc(Oc2ccccc2)cc1 | inactive | – |
| O=C1OC[C@H](Cc2cccc(O)c2)[C@H]1Cc1cccc(O)c1 | inactive | – |
| COc1ccc(OC)c(N=Nc2c(O)ccc3ccccc23)c1 | inactive | – |
| CN(c1nccc(=O)[nH]1)C1CCN(c2nc3ccccc3n2Cc2ccc(F)cc2)CC1 | inactive | – |
| CC=Cc1ccc(OCC)c(O)c1 | inactive | – |
| CS(=O)(=O)c1ccc(C2=C(c3ccccc3)C(=O)OC2)cc1 | inactive | – |

| Compound | outcome | AC50 |
| --- | --- | --- |
| CN(C)C(=S)SC(=S)N(C)C | – | 0.396 µM (active) |
| CCC(C)c1cc([N+](=O)[O-])cc([N+](=O)[O-])c1OC(=O)OC(C)C (stereo not drawn) | – | 20 µM (active) |
| CC1(C)C2=CCCC(C)(C)[C@]23CC[C@H]1C3 | inactive | – |
| C=C(C)[C@H]1CC=C(C)C(=O)C1 | inactive | – |
| CCCCN(CCCC)C(=O)N(CCCC)CCCC | – | 32.8 µM (active) |
| CC(=O)C1(C)CC2=C(CCCC2(C)C)CC1C (stereo not drawn) | – | 31.9 µM (active) |
| C1=CC2C3C=CC(C3)C2C1 (stereo not drawn) | inactive | – |
| Cc1cc(CCC(=O)OCCOCCOCCOC(=O)CCc2cc(C)c(O)c(C(C)(C)C)c2)cc(C(C)(C)C)c1O | inactive | – |
| CC(=O)c1c(C)c([N+](=O)[O-])c(C(C)(C)C)c([N+](=O)[O-])c1C | inactive | – |
| c1ccc(CCc2ccccc2)cc1 | inactive | – |
| CCCCCCCCCCCCCCCC(=O)OC/C=C(C)/C=C/C=C(C)/C=C/C1=C(C)CCCC1(C)C | inactive | – |
| CCCCOC(=O)CCCCCCCC(=O)OCCCC | inactive | – |
| CCN(CC)C(=O)N(CC)CC | inactive | – |
| CC(C)(C)CC(C)(C)c1ccc(OCCOCC[N+](C)(C)Cc2ccccc2)cc1 | – | 8.02 µM (active) |
| CC(C=O)Cc1ccc(C(C)(C)C)cc1 (stereo not drawn) | inactive | – |
| C=C(C)C(=O)OCCOCCOCCOCCOC(=O)C(=C)C | inactive | – |
| CC(C)(N=C=O)c1cccc(C(C)(C)N=C=O)c1 | inactive | – |
| CSCCC=O | inactive | – |
| c1ccc2cc(Nc3ccc(Nc4ccc5ccccc5c4)cc3)ccc2c1 | inactive | – |
